In the supplement of paper PMC11732987, “Enantioselective OTUD7B fragment discovery through chemoproteomics screening and high-throughput optimisation” (Communications Chemistry, 2025):

What was measured:
Assay in all cases: log2 ratio of Biotin-Ahx-Ub-VS probe labelling (fragment/DMSO); higher = less target engagement (more negative = stronger competition), active = hit call of the paper (q ≤ 0.05, log2 ratio ≤ -1)
Settings in all cases: compound concentration: 200 uM; treatment time: 3 h
USP34 = USP34 (UniProt Q70CQ2)
Summary of the method: (§1)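 Average log2 ratios of fragment over vehicle were obtained by unpaired t-test from global-median-normalised Spectronaut label-free quantities. Proteins with ≥2 unique peptides were included. HEK293T lysate (495 µg per sample) was treated in triplicate with fragment at 200 µM or vehicle for 3 h, then with Biotin-Ahx-Ub-VS at 0.5 µM final for 1 h, and labelled DUBs were NeutrAvidin-enriched and run by diaPASEF LC-MS/MS.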

USP36 = target: T1, USP36 (UniProt Q9P275)
T1 sequence (whole entry): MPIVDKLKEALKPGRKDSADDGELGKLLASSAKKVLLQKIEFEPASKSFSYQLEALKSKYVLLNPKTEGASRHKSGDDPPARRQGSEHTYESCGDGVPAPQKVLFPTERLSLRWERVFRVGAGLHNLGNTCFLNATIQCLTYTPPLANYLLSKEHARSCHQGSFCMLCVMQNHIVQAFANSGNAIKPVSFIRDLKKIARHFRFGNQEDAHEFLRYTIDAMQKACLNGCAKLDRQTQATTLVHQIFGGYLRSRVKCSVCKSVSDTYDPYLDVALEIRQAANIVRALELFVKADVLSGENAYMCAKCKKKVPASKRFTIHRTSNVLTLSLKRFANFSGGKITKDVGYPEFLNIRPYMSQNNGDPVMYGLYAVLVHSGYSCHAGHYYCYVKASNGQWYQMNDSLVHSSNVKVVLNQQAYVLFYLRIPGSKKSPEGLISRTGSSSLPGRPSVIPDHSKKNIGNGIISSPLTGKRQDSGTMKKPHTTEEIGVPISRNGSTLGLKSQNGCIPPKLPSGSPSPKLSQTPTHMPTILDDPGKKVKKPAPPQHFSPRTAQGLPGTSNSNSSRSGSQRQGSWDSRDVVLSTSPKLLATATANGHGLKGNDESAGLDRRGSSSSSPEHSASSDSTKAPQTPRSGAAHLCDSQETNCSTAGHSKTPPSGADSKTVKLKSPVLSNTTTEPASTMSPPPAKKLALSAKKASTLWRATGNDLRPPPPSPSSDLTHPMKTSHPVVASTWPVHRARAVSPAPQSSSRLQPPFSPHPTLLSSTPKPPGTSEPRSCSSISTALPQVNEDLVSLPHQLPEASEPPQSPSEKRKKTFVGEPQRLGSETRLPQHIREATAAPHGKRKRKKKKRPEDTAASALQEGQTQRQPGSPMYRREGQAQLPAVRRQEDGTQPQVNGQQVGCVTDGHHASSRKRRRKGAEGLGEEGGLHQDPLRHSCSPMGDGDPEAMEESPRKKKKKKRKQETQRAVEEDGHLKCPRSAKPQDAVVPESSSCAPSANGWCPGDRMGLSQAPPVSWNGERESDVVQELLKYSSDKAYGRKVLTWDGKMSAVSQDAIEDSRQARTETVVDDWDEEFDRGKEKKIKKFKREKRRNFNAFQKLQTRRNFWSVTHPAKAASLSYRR
Summary of the method: as §1

USP38 = target: T2, USP38 (UniProt Q8NB14)
T2 sequence (whole entry): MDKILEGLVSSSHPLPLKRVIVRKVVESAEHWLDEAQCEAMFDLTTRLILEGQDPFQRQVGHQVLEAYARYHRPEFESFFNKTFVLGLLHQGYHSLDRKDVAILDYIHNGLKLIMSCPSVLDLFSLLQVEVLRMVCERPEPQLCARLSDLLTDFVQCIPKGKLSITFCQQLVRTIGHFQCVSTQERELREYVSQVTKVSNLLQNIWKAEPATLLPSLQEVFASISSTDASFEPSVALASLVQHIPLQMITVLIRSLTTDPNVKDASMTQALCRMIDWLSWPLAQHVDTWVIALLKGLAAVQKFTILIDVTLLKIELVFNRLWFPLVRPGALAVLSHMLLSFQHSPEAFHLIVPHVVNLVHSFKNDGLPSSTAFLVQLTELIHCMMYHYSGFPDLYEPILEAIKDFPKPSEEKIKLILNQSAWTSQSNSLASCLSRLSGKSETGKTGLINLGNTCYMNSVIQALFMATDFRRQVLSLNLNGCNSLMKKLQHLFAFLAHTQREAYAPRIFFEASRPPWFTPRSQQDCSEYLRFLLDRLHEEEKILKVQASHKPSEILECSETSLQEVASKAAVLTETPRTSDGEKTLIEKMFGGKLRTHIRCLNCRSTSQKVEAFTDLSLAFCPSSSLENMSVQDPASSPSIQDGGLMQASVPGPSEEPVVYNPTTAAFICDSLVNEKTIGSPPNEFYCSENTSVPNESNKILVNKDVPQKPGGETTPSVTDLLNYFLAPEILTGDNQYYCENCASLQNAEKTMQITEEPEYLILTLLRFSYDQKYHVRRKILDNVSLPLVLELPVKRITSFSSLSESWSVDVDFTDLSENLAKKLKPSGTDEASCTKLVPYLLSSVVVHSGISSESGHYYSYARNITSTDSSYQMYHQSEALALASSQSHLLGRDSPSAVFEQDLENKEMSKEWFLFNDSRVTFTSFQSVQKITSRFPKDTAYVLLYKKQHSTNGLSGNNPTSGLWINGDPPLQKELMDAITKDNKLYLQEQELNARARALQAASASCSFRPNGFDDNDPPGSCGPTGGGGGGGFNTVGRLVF
Summary of the method: as §1

USP39 = target: T3, USP39 (UniProt Q53GS9)
T3 sequence (whole entry): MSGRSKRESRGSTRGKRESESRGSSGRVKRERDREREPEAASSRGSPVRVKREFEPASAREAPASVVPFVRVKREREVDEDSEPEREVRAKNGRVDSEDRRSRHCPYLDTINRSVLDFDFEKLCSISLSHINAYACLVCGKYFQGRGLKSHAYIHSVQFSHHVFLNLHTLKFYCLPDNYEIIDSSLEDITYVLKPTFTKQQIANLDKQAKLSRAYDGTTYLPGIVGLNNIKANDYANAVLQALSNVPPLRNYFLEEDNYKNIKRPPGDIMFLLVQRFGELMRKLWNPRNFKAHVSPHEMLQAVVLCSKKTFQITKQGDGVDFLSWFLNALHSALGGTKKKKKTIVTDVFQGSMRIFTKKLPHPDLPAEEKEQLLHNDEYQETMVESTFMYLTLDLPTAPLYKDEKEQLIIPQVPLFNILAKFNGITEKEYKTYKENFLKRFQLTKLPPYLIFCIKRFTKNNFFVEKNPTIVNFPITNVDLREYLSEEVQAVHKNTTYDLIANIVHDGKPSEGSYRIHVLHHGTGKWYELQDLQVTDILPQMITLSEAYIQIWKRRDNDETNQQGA
Summary of the method: as §1

USP4 = target: T4, USP4 (UniProt Q13107)
T4 sequence (whole entry): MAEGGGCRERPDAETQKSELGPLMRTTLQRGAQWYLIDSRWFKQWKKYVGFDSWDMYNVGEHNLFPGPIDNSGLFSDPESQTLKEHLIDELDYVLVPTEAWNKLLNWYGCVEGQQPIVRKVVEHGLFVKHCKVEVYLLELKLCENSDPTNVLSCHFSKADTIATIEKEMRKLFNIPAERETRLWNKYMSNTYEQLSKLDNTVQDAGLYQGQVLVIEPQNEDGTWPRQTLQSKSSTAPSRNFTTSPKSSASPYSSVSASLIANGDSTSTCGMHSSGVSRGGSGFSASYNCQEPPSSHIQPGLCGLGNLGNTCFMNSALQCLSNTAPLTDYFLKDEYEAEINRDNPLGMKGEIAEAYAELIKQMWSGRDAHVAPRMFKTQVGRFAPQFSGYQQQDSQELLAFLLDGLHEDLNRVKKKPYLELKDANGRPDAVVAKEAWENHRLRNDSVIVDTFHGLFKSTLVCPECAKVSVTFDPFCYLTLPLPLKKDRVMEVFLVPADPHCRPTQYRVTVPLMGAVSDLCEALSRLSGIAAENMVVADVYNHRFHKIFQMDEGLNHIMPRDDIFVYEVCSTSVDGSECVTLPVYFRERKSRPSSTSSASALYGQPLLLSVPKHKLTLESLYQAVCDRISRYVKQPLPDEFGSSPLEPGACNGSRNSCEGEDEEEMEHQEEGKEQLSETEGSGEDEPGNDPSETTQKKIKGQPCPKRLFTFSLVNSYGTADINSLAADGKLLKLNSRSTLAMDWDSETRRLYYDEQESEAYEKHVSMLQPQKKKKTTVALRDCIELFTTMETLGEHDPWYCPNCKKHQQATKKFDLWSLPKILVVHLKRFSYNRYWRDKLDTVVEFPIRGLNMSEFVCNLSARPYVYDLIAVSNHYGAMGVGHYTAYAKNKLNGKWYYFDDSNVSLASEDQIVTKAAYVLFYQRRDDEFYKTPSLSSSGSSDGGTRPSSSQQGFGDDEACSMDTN
Summary of the method: as §1

Measured: log2 ratio of Biotin-Ahx-Ub-VS probe labelling

Chain of USP34 (Q70CQ2 whole entry, the tested form may be a part): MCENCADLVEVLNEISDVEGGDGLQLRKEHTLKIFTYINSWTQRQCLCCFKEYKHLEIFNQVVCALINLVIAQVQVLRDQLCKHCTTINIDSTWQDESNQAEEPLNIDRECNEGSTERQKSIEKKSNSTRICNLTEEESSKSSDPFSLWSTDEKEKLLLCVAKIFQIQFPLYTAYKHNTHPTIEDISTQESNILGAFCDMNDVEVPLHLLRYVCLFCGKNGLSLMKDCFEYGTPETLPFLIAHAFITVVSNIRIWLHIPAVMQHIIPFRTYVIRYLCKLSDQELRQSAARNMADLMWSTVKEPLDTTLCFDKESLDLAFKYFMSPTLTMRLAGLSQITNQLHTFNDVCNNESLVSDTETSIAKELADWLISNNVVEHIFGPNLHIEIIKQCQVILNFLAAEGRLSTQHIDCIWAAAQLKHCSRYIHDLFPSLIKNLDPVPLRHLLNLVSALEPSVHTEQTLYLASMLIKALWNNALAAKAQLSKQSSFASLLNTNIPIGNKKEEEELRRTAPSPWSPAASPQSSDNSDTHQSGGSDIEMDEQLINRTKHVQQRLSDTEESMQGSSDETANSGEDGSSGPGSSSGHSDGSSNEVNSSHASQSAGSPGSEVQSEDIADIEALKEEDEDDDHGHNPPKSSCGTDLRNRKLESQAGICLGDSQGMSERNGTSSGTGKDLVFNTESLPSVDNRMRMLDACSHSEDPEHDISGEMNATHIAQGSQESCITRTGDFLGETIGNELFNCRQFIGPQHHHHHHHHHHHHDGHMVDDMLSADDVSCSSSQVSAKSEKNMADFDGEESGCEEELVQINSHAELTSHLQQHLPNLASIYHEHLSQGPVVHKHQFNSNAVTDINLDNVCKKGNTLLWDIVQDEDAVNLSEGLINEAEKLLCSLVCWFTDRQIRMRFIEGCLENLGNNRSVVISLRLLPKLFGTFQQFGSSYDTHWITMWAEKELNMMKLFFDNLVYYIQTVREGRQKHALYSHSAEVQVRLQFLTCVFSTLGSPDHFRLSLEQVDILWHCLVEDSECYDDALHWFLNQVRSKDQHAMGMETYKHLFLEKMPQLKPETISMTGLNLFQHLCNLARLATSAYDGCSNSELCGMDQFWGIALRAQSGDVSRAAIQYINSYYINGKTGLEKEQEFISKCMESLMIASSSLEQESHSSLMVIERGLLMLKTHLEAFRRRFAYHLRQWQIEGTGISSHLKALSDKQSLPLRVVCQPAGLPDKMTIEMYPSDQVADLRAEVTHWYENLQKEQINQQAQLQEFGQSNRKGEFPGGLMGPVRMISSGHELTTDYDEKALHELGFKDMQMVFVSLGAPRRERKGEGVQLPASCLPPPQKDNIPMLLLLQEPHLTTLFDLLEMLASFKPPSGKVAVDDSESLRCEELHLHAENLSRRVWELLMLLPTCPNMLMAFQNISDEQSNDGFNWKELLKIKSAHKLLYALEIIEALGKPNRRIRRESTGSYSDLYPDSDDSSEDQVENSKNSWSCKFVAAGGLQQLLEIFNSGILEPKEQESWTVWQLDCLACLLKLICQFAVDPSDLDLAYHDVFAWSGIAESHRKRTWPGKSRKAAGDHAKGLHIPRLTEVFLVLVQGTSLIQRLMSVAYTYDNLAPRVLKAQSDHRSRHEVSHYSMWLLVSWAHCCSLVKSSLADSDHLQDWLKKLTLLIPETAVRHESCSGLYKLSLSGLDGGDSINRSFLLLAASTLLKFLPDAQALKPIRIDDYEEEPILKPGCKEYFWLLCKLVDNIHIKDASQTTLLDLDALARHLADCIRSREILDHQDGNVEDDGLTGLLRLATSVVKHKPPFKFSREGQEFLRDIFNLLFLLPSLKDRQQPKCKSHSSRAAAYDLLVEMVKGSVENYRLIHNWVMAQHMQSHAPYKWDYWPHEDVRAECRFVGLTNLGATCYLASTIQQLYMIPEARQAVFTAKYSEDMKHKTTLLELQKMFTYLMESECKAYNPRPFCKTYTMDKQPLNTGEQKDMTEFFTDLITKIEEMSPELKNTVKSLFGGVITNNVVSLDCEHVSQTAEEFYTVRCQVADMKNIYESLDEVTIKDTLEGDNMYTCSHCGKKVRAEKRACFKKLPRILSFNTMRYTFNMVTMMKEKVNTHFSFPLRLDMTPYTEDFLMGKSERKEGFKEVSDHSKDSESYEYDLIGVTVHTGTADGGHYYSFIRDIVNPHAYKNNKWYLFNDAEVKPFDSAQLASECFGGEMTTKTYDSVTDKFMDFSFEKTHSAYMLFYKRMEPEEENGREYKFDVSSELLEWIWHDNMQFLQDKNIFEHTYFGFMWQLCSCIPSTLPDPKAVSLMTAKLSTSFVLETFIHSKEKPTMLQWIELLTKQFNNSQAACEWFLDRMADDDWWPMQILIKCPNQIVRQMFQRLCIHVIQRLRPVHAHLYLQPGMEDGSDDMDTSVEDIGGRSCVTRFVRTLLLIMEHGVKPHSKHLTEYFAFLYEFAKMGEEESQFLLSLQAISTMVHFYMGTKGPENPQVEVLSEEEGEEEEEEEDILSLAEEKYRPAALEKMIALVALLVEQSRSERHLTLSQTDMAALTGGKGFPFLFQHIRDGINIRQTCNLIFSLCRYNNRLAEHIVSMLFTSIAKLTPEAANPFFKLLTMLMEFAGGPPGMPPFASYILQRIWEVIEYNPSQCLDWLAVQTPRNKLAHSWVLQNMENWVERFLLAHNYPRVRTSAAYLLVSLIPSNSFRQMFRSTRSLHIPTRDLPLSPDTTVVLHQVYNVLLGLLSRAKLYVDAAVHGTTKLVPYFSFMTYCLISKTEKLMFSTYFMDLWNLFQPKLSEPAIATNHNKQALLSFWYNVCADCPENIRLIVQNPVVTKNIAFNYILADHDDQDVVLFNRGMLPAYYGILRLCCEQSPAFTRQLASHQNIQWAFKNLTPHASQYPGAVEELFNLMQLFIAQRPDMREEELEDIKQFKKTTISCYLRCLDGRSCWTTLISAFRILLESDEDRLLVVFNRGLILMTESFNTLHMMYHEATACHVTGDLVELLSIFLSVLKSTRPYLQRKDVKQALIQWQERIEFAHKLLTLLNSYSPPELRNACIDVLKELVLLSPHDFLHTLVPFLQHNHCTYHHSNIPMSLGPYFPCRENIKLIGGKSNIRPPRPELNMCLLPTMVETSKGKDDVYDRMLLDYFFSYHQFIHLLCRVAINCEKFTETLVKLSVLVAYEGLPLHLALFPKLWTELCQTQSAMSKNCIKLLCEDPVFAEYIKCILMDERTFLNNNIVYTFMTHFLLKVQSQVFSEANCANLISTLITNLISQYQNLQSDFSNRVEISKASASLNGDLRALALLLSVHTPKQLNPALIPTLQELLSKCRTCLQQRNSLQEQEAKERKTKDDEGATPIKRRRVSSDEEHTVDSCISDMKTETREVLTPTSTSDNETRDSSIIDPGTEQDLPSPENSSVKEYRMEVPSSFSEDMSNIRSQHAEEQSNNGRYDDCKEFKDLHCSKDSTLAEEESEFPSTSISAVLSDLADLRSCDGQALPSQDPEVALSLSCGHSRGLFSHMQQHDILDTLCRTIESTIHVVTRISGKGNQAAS

CN(C)S(=O)(=O)c1ccccc1CNC(=O)CCl
inactive: USP34 0.137 | USP36 -0.00554 | USP38 0.218 | USP39 0.237 | USP4 -0.0523
